Inconclusive results are not listed. A call without a number means that no potency is given here. The source made the active and inactive calls. The call rests on the fitted dose curve.
Assay: qHTS assay to identify small molecule agonists of the AP-1 signaling pathway - cell viability counter screen (AID 1159525); further: nearly all actives have a fitted effect of over 55% in size
Conditions: ME-180 (cervical carcinoma) AP-1-bla cells viability, ATP luminescence, 5 h; series mostly up to 76.8 µM
From the text: National Center for Advancing Translational Sciences [NCATS]
NIH Chemical Genomics Center [NCGC]
U.S. Environmental Protection Agency [EPA]
National Institutes of Environmental Health Sciences [NIEHS]
National Toxicology Program [NTP]
U.S. Food and Drug Administration [FDA]
Activator protein-1 (AP-1), a transcription factor, plays an important role in tumor genesis by regulating genes involved in cell proliferation, differentiation, apoptosis, and angiogenesis. AP-1 activity is induced by a complex network of signaling pathways that involves extracellular signals, such as growth factors. The AP-1 protein complex formed from c-Fos and c-Jun binding to the AP-1 response element results in transcriptional activation of genes containing such elements within their promoter.
Low molecular weight molecules have been discovered and developed to modulate various components of these signaling pathways, for example, MAP kinase inhibitors. However, many points of pathway modulation remain untested due to the lack of chemical probes making this signaling locus of general interest.
Using a beta-lactamase reporter-gene under control of the AP-1 response element, a cell-based assay [CellSensor(TM) AP-1-bla ME-180 developed by Invitrogen Corp.] was used to measure EGF-induced signaling. The Tox21 10K library compounds were measured for their ability to positively modulate the action of EC50 EGF on reporter gene activity. Compounds were screened in a 15-pt titration series in 1536-well format. The cytotoxicity of the Tox21 compound library against this cell line was tested in parallel by measuring the intra cellular ATP content in the same wells.
Tox21 Assay Protocol Summary:
2500 cells/5uL in Opti-MEM medium containing 0.5% dialyzed FBS, 0.1 mM NEAA, 1 mM sodium pyruvate and 10 mM HEPES was dispensed into 1536-well black wall/clear bottom plates using a Multidrop dispenser and cells were cultured at 37 degrees Celsius overnight. Next day 23 nL of compounds dissolved in DMSO, positive controls or DMSO were delivered to each well using a pin tool. The plates were incubated at 37 degrees Celsius for 5 hours. 1 uL of LiveBLAzerTM B/G FRET substrate (Solution A+B+C+D) was added to each well using a Flying Reagent Dispenser. After incubated at room temperature for 2.5 hours the plates were measured on an EnVision plate reader at Excitation 405nm, Emission1=460nm and Emission 2=530nm. The %Activity was determined from the ratio of 460nm/530nm.
After the plates were read for Beta-Lactamase assay on Envision; 3 ul Cell Titer Glo (Promega) was added to measure the cytotoxicity and the plates were then incubated at RT in dark for 30 min. The luminescence was read on ViewLux (Perkin Elmer, Shelton, CT) using 6 sec exposure. ViewLux data was expressed as relative luminescence units.
For primary data analysis, raw plate reads for each titration point were first normalized relative to […] EGF control (100%) and DMSO only wells (basal, 0%).
For primary data analysis for viability assay, raw plate reads for each titration point were first normalized Tetra n-octyl ammonium bromide control (-100%) and DMSO (control, 100%).
Potency means the concentration at half of the fitted maximal effect.

SMILES	Potency
Clc1nc(Cl)c(Cl)c(Cl)c1Cl	inactive
C#C[C@]1(O)CC[C@H]2[C@@H]3CCc4cc(OC)ccc4[C@H]3CC[C@@]21C	inactive
COC(=O)CCC(=O)OC	inactive
C/C=C/C(=O)O	inactive
S=C(NC1CCCCC1)NC1CCCCC1	inactive
CCCc1c(OCCCCc2nn[nH]n2)ccc(C(C)=O)c1O	inactive
CC(=O)CC/C=C(\C)CCC=C(C)C	inactive
O=P(O)(O)O	inactive
CC(=O)Oc1ccccc1C(=O)Nc1ncc([N+](=O)[O-])s1	inactive
O=C=Nc1ccc(Cc2ccc(N=C=O)cc2)cc1	inactive
O=C(COc1ccc(Cl)cc1)N1CCN(Cc2ccc3c(c2)OCO3)CC1	inactive
CC(C)OC=O	inactive
Cc1cccc(C(=O)O)c1	inactive
O=CCc1ccccc1	inactive
CC(C)OB(OC(C)C)OC(C)C	inactive
NNc1ccc(C(=O)O)cc1	inactive
CCCCc1oc2ccccc2c1C(=O)c1cc(I)c(OCCN(CC)CC)c(I)c1	31.1 µM (active)
Nc1ncnc2nc[nH]c12	inactive
Nc1ncn([C@@H]2O[C@H](CO)[C@@H](O)[C@H]2O)c(=O)n1	inactive
O=[N+]([O-])c1ccc2c(c1)Cc1ccccc1-2	inactive

SMILES	Potency
CCC(C)c1ccccc1O (stereo not given)	inactive
c1cc(-c2ccncc2)ccn1	inactive
Cc1cc2nc3c(=O)[nH]c(=O)nc-3n(C[C@H](O)[C@H](O)[C@H](O)CO)c2cc1C	inactive
Nc1ccccc1N	inactive
COC(C)COC(C)COC(C)CO (stereo not given)	inactive
OC[C@H]1O[C@@H]2O[C@H]3[C@H](O)[C@@H](O)[C@@H](O[C@H]4[C@H](O)[C@@H](O)[C@@H](O[C@H]5[C@H](O)[C@@H](O)[C@@H](O[C@H]6[C@H](O)[C@@H](O)[C@@H](O[C@H]7[C@H](O)[C@@H](O)[C@@H](O[C@H]8[C@H](O)[C@@H](O)[C@@H](O[C@H]1[C@H](O)[C@H]2O)O[C@@H]8CO)O[C@@H]7CO)O[C@@H]6CO)O[C@@H]5CO)O[C@@H]4CO)O[C@@H]3CO	inactive
CC1=CC2C3CC(C=C3C)C2C1 (stereo not given)	inactive
OC(CCl)CCl	inactive
CCCCOCCOCCO	inactive
c1ccncc1	inactive
Cc1ccc2c(n1)Oc1ccc(C(C)C(=O)OCC(=O)N(C)C)cc1C2 (stereo not given)	inactive
CN(C)C(=N)N=C(N)N	inactive
CCC(C)OC(=O)c1ccc(O)cc1 (stereo not given)	inactive
CC(C)=CCC/C(C)=C\CO	inactive
CC(C)=CCCC(C)CCO (stereo not given)	inactive
CN1C(C(=O)Nc2ccccn2)=C(O)c2ccccc2S1(=O)=O	inactive
COC(=O)c1ccccc1	inactive
CC(C)Oc1ccc2c(=O)c(-c3ccccc3)coc2c1	inactive
CCCCC(CC)COP(=O)(OCC(CC)CCCC)OCC(CC)CCCC (stereo not given)	inactive
CCOC(=O)C(C#N)=C(c1ccccc1)c1ccccc1	inactive
